Data: PubChem BioAssay AID1458 (National Center for Advancing Translational Sciences (NCATS), 2008)
Screen size: about 210,000 compounds; about 5,900 (2.8%) were called active. Another 5% or so got no clear call; they are omitted. Many of the other results were omitted from the sample, so actives are more common in it than they were. Unmarked numbers belong to inactive results. The call rests on the fitted dose curve; in most records, active means well fitted activation curve with a large enough effect; inconclusive means small, poorly fitted or top-dose-only effect; inactive means no such curve, though single readings can be large or run the other way.

Assay: qHTS Assay for Enhancers of SMN2 Splice Variant Expression; further: nearly all actives have a fitted effect of over 55% in size; on activity change, positive = activation: % of control where 0% means no effect
Conditions: HEK293 SMN2-luciferase splicing reporter, luminescence, 30-36 h; series mostly up to 46.1 µM; activity change, positive = activation: at the top concentration
In short: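 qHTS luciferase splicing reporter: luminescence rises when SMN2 exon 7 is included in transfected HEK293 cells. Compound exposure lasted 30-36 h at 37C, with 4.5 mM final sodium butyrate as control, followed by a ONE-Glo read.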
Potency means the concentration at half of the fitted maximal effect.

Point of comparison: `CC(=O)C1C(c2ccc(Cl)cc2)NC(=O)NC1(O)C(F)(F)F` (stereo not drawn), “activity change, positive = activation” value 7.08%. Against it:
- Cc1ccc(C(=O)Nc2ccc(OCc3cc(=O)n4c(C)csc4n3)cc2)cc1 — lower, -4.42%
- CCNC(=O)Cn1nc(C)n2c(cc3c(OC)cccc32)c1=O — lower, -2.9%
- COC(=O)c1ccccc1NC(=O)c1ccc2c(=O)n3c(nc2c1)CCCCC3 — lower, 0.0369%
- Cc1cc([N+](=O)[O-])ccc1NC(=O)C1CCCO1 (stereo not drawn) — lower, -8.2%
- O=C(Nc1nc2ccc(S(=O)(=O)N3CCCC3)cc2s1)C1CCCO1 (stereo not drawn) — higher, 25.8%
- O=C(Nc1cc(-c2nc3ccccc3o2)ccc1Cl)c1cc([N+](=O)[O-])ccc1N1CCOCC1 — lower, 7.04%
- CN(c1nc2ccccc2n2c(-c3ccco3)nnc12)S(=O)(=O)c1ccccc1 — lower, -3.62%
- CN1c2ccccc2-c2nc3ccccc3n2C1c1ccco1 (stereo not drawn) — lower, -14.7%
- COC(=O)CC1Oc2ccccc2-n2cc(-c3ccccc3)nc21 (stereo not drawn) — lower, -12.5%
- COc1cccc(N2CCN(S(=O)(=O)c3cc(Br)cc4c3N(C(=O)C3CC3)CC4)CC2)c1 — lower, -2.18%
- CCC1CCCCN1C(=O)Cn1c(=O)n(CCCCCC(=O)NCc2ccccc2)c(=O)c2sccc21 (stereo not drawn) — lower, -5.86%
- Cc1ccc(C(=O)Nc2ccc(OCc3cc(=O)n4c5c(sc4n3)CCCC5)cc2)cc1 — lower, 1.24%
- CCCCCn1c(CCNC(=O)c2ccc(F)cc2)nc2ccccc21 — lower, -27.6%
- Cn1c(CN2CCOCC2)nc2cc(NC(=O)c3ccc(Cl)cc3)ccc21 — lower, -66.9%
- COc1ccc(C2Sc3ccccc3NC3=C2C(=O)c2ccccc23)c(OC)c1OC (stereo not drawn) — higher, 7.57%
- COCC(=O)N=Nc1c(O)[nH]c2ccccc12 — higher, 16.4%
- Cc1cccc(N(CC(=O)N=Nc2c(O)[nH]c3ccccc23)S(C)(=O)=O)c1C — lower, 4.36%
- COc1ccccc1CNC(=O)C(Cc1ccccc1)NS(=O)(=O)c1ccc2c(c1)oc(=O)n2C (stereo not drawn) — lower, 4.66%
- Cc1c(Cl)cnc(NC(=O)COC(=O)c2ccc(S(=O)(=O)NCc3ccco3)cc2)c1Cl — lower, 3.97%
- O=C(NC1CCC(O)CC1)c1ccc(S(=O)(=O)NCc2ccco2)cc1 (stereo not drawn) — higher, 13%
- C/C(=N\NC(=O)COc1c(C)cccc1C)c1cccs1 — lower, -0.888%
- C/C(=N\NS(=O)(=O)c1ccc(Br)cc1)c1cccs1 — lower, -8.27%
- Cc1cccc(C(CC(=O)NCC2(c3ccccc3)CCCC2)c2ccccc2)c1O (stereo not drawn) — lower, -50.4%
- CCOc1ccccc1CNCc1c(C(=O)O)c(C)n(Cc2ccc(C)cc2)c1C — lower, 2.44%
- O=S(=O)(NCC(c1ccccc1)N1CCc2ccccc21)c1ccccc1 (stereo not drawn) — lower, -3.77%
- COc1ccc(S(=O)(=O)Nc2cc3c(C(=O)OC(C)C)c(C)oc3c3ccccc23)cc1 — lower, 4.13%
- Cc1cc2oc(C(=O)N(Cc3ccc(Cl)cc3)Cc3ccco3)c(C)c2cc1Cl — higher, 8.31%
- COc1ccccc1C(=O)Nc1c(C(=O)Nc2ccc(C)cc2)oc2ccccc12 — lower, 5.31%
- CSc1ncccc1C(=O)Nc1nc2ccc(F)cc2s1 — lower, -21.2%
- O=C(Nc1nc2ccc(F)cc2s1)c1nc(SCc2ccccc2F)ncc1Cl — lower, 3.21%
- Cc1cccc(N2CCN(C(=O)c3ccc4c(c3)CCN4S(=O)(=O)c3ccccc3)CC2)c1C — lower, -31.7%
- O=C(NCc1ccco1)c1cccn2c(=O)c3c4c(sc3nc12)CCCC4 — lower, -28.6%
- Cn1c(=O)n(Cc2ccco2)c(=N)c2c3c(sc21)CCCC3 — lower, -0.885%
- Oc1ccccc1-c1nc2ccc(Cl)cn2c1Nc1ccc2c(c1)OCCO2 — lower, -1.05%
- CC(=O)C1C(c2cccc(Oc3ccccc3)c2)NC(=O)NC1(O)C(F)(F)F (stereo not drawn) — higher, 8.81%
- Fc1ccc2c(c1)C(c1cccnc1)=NNC(c1cccs1)=N2 — lower, -11.3%
- COc1ccc2c(c1)C(c1cccs1)=NNC(c1cccnc1)=N2 — lower, -4.02%
- Cc1cccn2c(=O)c3cc(C(=O)NC(C)c4ccccc4)c(=N)n(CCCO)c3nc12 (stereo not drawn) — lower, -17.4%
- COc1cc(OC)cc(C(=O)Nc2c(C(=O)Nc3ccc(F)cc3)oc3ccccc23)c1 — lower, 0.56%
- COc1ccc(/C=C(\C#N)C(=O)ONC2=NCCCCC2)cc1 — lower, -13.8%
- CCN(CC)c1ccc(/C=N/Nc2nc(C)cc(C)n2)c(O)c1 — lower, -70.1%
- NS(=O)(=O)c1ccc(NC(=O)COc2ccc(S(=O)(=O)NC3CCCCC3)cc2)cc1 — lower, -1.03%
- Cc1ccc(S(=O)(=O)NCC(=O)N(CC(=O)NC(C)(C)C)Cc2cccs2)cc1 — lower, 2.37%
- Cc1ccc(S(=O)(=O)N(C)CC(=O)NC2CCCC2)cc1 — lower, -21.5%
- CN(Cc1ccccc1)C(=O)c1cc2c(=O)n(C)c3ccccc3c2s1 — lower, -7.18%
- Cc1cccc(NC(=O)CN(c2ccc(C(C)C)cc2)S(=O)(=O)c2c(C)nn(C)c2C)c1C — lower, 3%
- CCOc1ccc(-c2cc3nc(C4CCN(C(=O)OC(C)(C)C)CC4)c(C(=O)Nc4ccc(C(=O)OC)cc4)cn3n2)cc1 — lower, -1.9%
- OC(c1nnc(-c2ccccc2)o1)c1cccs1 (stereo not drawn) — lower, -2.46%
- Cn1nc(-c2ccccc2)c(-c2nc(-c3ccc(Cl)cc3)no2)c1Cl — lower, -29.9%
- Nc1nonc1-c1noc(-c2ccc(Br)o2)n1 — higher, 9.38%
- CCCN(CCC)c1ccc(C(O)c2nnc(-c3ccccc3)o2)cc1 (stereo not drawn) — lower, -65.9%
- COC(=O)c1sc2ncccc2c1-n1c(C)ccc1C — lower, 6.92%
- Cc1sc2ncn(CC(=O)N3CCN(c4ccc(F)cc4)CC3)c(=O)c2c1S(=O)(=O)N1CCN(c2ncccn2)CC1 — lower, 5.62%
- CCc1nccn1S(=O)(=O)c1cc(Br)ccc1Br — lower, 1.92%
- Cc1ccc(-c2nn(CCC(=O)Nc3ccc(Cl)c(Cl)c3)c(=O)c3ccccc23)cc1 — lower, -7.8%
- CC(C)Cn1c(C2CC(=O)N(c3ccccc3Cl)C2)nc2ccccc21 (stereo not drawn) — lower, -18.1%
- Cc1cccc(NC(=O)CSc2nc3c(oc4ccccc43)c(=O)n2-c2ccc(F)cc2)c1 — higher, 10.2%
- Cc1cc(C)c2oc(C(=O)Nc3ccc(S(=O)(=O)N4CCCCCC4)cc3)cc(=O)c2c1 — lower, 6.66%
- Cc1ccc(S(=O)(=O)N(Cc2nc(-c3ccc(Cl)cc3)no2)C2CCCCC2)cc1 — lower, -9.98%
- COc1ccc(C=Nc2cccc3ncccc23)cc1 — higher, 7.26%
- O=c1c2ccccc2nc(N/N=C/c2ccccc2)n1O — higher, 24.9%
- CCc1cc2c(cc3c(=O)n(CC(=O)N4CCN(c5cc(Cl)ccc5C)CC4)nc(CC)n32)s1 — lower, -1.27%
- CCCS(=O)(=O)c1c(Nc2ccccc2C)sc(C(=O)c2ccccc2)c1N — lower, -28.1%
- O=c1c2cccnc2n(Cc2cccc(F)c2)c(=O)n1Cc1ccccc1Cl — lower, 2.72%
- CCCCOC(=O)CSc1ncnc2sc3c(c12)CCC(C)C3 (stereo not drawn) — lower, 2.8%
- Cc1ccc(NC(=O)CNCc2ccccn2)cc1S(=O)(=O)N(C)C — higher, 16.5%
- Cc1ccc(NC(=O)c2cccs2)cc1S(=O)(=O)N(C)C — lower, 2.79%
- O=C(Nc1cccc2ccccc12)c1onc2c1CCCC2 — higher, 60%
- COc1ccc(C(=O)Nc2ccc(S(=O)(=O)NC(C)C)cc2)cc1 — lower, -6.41%
- COc1ccc(NC(=O)c2c(C)oc3c2CCCC3)cc1 — lower, -13.5%
- COc1ccc(C(=O)N/N=c2\oc3ccccc3cc2C(N)=O)cc1 — lower, -10.2%
- CCc1cc(C(c2ccccc2OC)N2CCOCC2)c(NC(=O)c2ccccc2)s1 (stereo not drawn) — lower, -19.6%
- COc1ccccc1CC(=O)Nc1ccc(F)cc1F — higher, 8.91%
- COc1ccc(NC(=O)c2ccc(C#CC(C)(C)O)cc2)cc1 — lower, -25.7%
- COc1cc(OC)cc(C(=O)OCC(=O)Nc2ccc(F)cc2F)c1 — lower, -0.371%
- Cc1ccc(CCNC(=O)Cn2c(-c3cccs3)cc3cc(F)ccc32)cc1 — lower, -4.22%
- COc1ccccc1CNC(=O)CCCCn1c(=O)c2ccccc2n(CC(=O)Nc2cc(Cl)ccc2C)c1=O — lower, 2.43%
- O=C(COc1ccc(Cl)cc1)N(Cc1ccco1)Cc1ccco1 — lower, -7.98%
- COc1cccc(NC(=O)N(Cc2cn(C)c3ccccc23)C2CCCCCC2)c1 — lower, -10.9%
- CCn1c2ccccc2c2cc(NC(=O)COc3ccc(C)cc3C)ccc21 — lower, -3.35%
- CCOC(=O)c1ccc(NC2=CC(c3ccc(OCC)cc3)N(c3ccc(C(=O)OCC)cc3)C2=O)cc1 (stereo not drawn) — lower, 6.6%

In the case of `Cc1cc(C)c2nc(NC(=O)C3CCCO3)sc2c1` (stereo not drawn), the Potency is reported as 12.6 µM (active).
With `Cn1c(-c2ccco2)nc2cc3ccccc3cc21` the Potency was 2.51 µM (active).
With `CN(C)CCN=c1cc(-c2ccccc2)oc2ccc(Cl)cc12` the Potency was 15.8 µM (active).
With `CC(=O)NCCc1nc2cc(NC(=O)c3ccccc3)ccc2n1C` the Potency was 22.4 µM (active).
For `Cc1c(-c2ccccc2)n[nH]c1C(=O)N=Nc1c(O)[nH]c2ccccc12`, the Potency was 20 µM (active).
With `C/C(=N\Nc1ncc(Cl)cc1Cl)c1ccc(S(=O)(=O)NCc2ccco2)cc1` the Potency was 12.6 µM (active).
In the case of `C/C(=N\Nc1ncc(Cl)cc1Cl)c1cccs1`, the Potency is reported as 11.2 µM (active).
For `CCS(=O)(=O)N1Cc2ccccc2CC1C(=O)Nc1nc2ccc(F)cc2s1` (stereo not drawn), the Potency was 14.1 µM (active).
For `O=c1oc(-c2ccco2)nc2sc3c(c12)CCCCC3`, the Potency was 14.1 µM (active).
In the case of `O=C(c1cccs1)C1C(c2ccc(Br)cc2)NC(=S)NC1(O)C(F)(F)F` (stereo not drawn), the Potency is reported as 12.6 µM (active).
For `CCOc1ccc2c(c1)C(c1ccc(C)cc1)=NNC(c1ccc(C)cc1)=N2`, the Potency was 12.6 µM (active).
With `Oc1ccc(/C=N/NC2=NCCCCC2)c(O)c1` the Potency was 12.6 µM (active).
For `Cc1ccc(S(=O)(=O)NCC(=O)N(CC(=O)NC2CCCCC2)Cc2ccco2)cc1`, the Potency was 20 µM (active).
With `Brc1ccc(-c2nnc(-c3ccccc3)o2)o1` the Potency was 14.1 µM (active).
With `Brc1ccc(-c2noc(-c3ccccc3)n2)o1` the Potency was 11.2 µM (active).
With `COc1ccc(/C=N/Nc2nc3ccccc3c(=O)[nH]2)cc1` the Potency was 12.6 µM (active).
For `Cc1ccc(C(=O)Nc2ccc(C)c(S(=O)(=O)N(C)C)c2)s1`, the Potency was 12.6 µM (active).
For `COc1ccc(NC(=O)c2ccc(OC)cc2)cc1`, the Potency was 11.2 µM (active).
For `COc1ccc(C(=O)Nc2ccc(F)cc2F)cc1`, the Potency was 10 µM (active).
For `CCc1cc(C(N)=O)c(NC(=O)c2ccc(OC)cc2)s1`, the Potency was 11.2 µM (active).
In the case of `COc1ccc(C(=O)Nc2onc3c2CCCC3)cc1`, the Potency is reported as 0.794 µM (active).
